Laboratory results published in the supplement of paper PMC11732987, “Enantioselective OTUD7B fragment discovery through chemoproteomics screening and high-throughput optimisation” (Communications Chemistry, 2025).

What was measured:
Experiment in all cases: log2 ratio of Biotin-Ahx-Ub-VS probe labelling (fragment/DMSO); higher = less target engagement (more negative = stronger competition), active = hit call of the paper (q ≤ 0.05, log2 ratio ≤ -1)
Details in all cases: compound concentration: 200 uM; treatment time: 3 h
USP9X = USP9X (UniProt Q93008)
Procedure, shortened: (§1)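 HEK293T lysate (495 µg per sample, in Tris/CHAPS/IGEPAL buffer with protease inhibitors) was exposed in triplicate for 3 h to fragment at 200 µM or to vehicle, then to Biotin-Ahx-Ub-VS at 0.5 µM final for 1 h. Labelled DUBs were enriched on NeutrAvidin, digested with LysC and trypsin, and analysed by diaPASEF LC-MS/MS. Spectronaut label-free quantities were normalised to the global median, and values are average log2 ratios of fragment over vehicle from an unpaired t-test. Only proteins with ≥2 unique peptides were used.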

UniProt O00487 = target: UniProt O00487
Procedure, shortened: as §1

UniProt O00507 = target: UniProt O00507
Procedure, shortened: as §1

UniProt P51784 = target: UniProt P51784
Procedure, shortened: as §1

UniProt Q5T2D3 = target: T1, UniProt Q5T2D3
T1 sequence (whole entry): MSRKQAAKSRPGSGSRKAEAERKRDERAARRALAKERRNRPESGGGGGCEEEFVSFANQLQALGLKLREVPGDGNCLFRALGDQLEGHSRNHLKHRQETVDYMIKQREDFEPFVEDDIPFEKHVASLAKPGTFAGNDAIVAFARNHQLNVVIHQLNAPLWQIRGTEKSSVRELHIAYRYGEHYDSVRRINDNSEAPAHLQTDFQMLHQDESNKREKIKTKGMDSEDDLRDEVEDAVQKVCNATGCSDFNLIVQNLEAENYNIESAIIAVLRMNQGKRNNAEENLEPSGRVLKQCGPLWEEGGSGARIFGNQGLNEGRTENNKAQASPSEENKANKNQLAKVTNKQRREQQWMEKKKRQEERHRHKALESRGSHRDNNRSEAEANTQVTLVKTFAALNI
Procedure, shortened: as §1

UniProt Q8TE49 = target: T2, UniProt Q8TE49
T2 sequence (whole entry): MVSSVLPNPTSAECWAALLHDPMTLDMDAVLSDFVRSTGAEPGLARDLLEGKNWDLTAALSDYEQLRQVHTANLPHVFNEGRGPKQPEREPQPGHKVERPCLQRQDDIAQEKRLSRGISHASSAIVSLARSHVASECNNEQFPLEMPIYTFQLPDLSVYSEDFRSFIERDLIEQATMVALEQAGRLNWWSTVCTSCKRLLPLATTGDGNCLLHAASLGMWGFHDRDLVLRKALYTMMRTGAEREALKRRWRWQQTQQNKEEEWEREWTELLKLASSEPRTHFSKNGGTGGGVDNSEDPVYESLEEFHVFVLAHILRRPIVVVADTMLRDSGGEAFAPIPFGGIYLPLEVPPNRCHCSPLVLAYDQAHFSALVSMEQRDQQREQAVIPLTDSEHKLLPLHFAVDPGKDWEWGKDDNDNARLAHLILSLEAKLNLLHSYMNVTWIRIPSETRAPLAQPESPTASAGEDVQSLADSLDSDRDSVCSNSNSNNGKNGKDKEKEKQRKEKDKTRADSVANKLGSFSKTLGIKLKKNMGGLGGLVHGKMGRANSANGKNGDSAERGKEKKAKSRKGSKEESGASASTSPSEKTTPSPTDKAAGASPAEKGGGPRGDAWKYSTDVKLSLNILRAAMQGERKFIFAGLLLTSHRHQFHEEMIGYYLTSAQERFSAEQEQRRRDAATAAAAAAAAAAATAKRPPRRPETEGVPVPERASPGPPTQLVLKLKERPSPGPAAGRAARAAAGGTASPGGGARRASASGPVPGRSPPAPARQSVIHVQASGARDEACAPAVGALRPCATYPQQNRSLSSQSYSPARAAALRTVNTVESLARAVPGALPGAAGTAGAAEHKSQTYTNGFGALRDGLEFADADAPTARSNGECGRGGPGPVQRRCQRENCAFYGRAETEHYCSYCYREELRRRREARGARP
Procedure, shortened: as §1

UniProt Q9P2H5 = target: T3, UniProt Q9P2H5
T3 sequence (whole entry): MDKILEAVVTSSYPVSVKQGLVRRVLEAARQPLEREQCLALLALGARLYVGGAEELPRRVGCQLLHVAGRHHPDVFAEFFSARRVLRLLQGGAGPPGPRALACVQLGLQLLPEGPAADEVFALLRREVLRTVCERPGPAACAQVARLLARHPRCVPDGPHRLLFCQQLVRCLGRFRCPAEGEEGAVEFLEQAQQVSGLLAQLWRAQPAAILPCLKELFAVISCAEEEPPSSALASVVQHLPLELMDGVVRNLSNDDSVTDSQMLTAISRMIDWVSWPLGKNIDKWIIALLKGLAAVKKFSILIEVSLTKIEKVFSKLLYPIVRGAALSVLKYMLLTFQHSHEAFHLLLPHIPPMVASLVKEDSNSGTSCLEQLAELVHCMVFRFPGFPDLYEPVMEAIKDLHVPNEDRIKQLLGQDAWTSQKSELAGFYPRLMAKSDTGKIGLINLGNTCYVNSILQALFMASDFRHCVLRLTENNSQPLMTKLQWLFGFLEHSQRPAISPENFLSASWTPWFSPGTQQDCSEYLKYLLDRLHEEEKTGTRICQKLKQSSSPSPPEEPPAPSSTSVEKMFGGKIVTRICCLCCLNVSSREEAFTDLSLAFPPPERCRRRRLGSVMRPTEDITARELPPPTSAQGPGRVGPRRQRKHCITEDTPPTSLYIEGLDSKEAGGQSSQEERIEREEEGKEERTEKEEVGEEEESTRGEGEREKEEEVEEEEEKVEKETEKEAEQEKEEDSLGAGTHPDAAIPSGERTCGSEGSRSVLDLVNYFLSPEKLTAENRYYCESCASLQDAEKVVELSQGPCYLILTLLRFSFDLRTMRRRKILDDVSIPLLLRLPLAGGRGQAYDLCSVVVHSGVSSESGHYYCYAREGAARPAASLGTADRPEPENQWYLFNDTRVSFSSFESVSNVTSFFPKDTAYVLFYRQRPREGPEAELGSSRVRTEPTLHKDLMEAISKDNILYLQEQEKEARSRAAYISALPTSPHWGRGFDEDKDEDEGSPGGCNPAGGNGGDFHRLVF
Procedure, shortened: as §1

UniProt Q9UGI0 = target: T4, UniProt Q9UGI0
T4 sequence (whole entry): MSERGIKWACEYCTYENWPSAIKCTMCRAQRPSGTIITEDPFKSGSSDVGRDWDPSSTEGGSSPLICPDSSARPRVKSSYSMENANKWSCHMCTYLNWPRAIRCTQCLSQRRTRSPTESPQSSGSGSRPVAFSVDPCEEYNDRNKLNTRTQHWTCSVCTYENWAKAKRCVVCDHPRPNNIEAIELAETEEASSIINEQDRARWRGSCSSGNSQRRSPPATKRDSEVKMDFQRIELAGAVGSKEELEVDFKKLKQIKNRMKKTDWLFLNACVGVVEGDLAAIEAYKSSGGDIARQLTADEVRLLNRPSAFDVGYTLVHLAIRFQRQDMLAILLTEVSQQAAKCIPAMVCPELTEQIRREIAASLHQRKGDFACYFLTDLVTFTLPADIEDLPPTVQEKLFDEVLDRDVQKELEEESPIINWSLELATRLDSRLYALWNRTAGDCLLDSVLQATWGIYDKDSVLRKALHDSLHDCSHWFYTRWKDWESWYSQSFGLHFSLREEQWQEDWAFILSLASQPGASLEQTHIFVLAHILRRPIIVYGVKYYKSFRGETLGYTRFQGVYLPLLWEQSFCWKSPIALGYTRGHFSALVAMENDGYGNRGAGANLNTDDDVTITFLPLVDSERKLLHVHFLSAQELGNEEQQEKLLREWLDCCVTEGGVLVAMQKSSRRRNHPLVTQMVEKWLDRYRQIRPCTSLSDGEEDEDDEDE
Procedure, shortened: as §1

YOD1 = target: T5, YOD1 (UniProt Q5VVQ6)
T5 sequence (whole entry): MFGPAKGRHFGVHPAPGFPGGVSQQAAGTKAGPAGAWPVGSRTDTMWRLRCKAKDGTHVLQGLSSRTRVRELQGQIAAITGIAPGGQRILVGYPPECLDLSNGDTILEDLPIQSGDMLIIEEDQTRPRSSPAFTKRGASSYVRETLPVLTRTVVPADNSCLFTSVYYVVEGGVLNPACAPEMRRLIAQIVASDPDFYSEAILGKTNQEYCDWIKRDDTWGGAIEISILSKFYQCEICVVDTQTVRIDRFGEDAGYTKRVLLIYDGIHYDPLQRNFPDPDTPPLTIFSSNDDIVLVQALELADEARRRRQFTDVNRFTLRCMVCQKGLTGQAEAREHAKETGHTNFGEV
Procedure, shortened: as §1

Measured: log2 ratio of Biotin-Ahx-Ub-VS probe labelling

USP9X, sequence (Q93008 whole entry, the tested form may be a part): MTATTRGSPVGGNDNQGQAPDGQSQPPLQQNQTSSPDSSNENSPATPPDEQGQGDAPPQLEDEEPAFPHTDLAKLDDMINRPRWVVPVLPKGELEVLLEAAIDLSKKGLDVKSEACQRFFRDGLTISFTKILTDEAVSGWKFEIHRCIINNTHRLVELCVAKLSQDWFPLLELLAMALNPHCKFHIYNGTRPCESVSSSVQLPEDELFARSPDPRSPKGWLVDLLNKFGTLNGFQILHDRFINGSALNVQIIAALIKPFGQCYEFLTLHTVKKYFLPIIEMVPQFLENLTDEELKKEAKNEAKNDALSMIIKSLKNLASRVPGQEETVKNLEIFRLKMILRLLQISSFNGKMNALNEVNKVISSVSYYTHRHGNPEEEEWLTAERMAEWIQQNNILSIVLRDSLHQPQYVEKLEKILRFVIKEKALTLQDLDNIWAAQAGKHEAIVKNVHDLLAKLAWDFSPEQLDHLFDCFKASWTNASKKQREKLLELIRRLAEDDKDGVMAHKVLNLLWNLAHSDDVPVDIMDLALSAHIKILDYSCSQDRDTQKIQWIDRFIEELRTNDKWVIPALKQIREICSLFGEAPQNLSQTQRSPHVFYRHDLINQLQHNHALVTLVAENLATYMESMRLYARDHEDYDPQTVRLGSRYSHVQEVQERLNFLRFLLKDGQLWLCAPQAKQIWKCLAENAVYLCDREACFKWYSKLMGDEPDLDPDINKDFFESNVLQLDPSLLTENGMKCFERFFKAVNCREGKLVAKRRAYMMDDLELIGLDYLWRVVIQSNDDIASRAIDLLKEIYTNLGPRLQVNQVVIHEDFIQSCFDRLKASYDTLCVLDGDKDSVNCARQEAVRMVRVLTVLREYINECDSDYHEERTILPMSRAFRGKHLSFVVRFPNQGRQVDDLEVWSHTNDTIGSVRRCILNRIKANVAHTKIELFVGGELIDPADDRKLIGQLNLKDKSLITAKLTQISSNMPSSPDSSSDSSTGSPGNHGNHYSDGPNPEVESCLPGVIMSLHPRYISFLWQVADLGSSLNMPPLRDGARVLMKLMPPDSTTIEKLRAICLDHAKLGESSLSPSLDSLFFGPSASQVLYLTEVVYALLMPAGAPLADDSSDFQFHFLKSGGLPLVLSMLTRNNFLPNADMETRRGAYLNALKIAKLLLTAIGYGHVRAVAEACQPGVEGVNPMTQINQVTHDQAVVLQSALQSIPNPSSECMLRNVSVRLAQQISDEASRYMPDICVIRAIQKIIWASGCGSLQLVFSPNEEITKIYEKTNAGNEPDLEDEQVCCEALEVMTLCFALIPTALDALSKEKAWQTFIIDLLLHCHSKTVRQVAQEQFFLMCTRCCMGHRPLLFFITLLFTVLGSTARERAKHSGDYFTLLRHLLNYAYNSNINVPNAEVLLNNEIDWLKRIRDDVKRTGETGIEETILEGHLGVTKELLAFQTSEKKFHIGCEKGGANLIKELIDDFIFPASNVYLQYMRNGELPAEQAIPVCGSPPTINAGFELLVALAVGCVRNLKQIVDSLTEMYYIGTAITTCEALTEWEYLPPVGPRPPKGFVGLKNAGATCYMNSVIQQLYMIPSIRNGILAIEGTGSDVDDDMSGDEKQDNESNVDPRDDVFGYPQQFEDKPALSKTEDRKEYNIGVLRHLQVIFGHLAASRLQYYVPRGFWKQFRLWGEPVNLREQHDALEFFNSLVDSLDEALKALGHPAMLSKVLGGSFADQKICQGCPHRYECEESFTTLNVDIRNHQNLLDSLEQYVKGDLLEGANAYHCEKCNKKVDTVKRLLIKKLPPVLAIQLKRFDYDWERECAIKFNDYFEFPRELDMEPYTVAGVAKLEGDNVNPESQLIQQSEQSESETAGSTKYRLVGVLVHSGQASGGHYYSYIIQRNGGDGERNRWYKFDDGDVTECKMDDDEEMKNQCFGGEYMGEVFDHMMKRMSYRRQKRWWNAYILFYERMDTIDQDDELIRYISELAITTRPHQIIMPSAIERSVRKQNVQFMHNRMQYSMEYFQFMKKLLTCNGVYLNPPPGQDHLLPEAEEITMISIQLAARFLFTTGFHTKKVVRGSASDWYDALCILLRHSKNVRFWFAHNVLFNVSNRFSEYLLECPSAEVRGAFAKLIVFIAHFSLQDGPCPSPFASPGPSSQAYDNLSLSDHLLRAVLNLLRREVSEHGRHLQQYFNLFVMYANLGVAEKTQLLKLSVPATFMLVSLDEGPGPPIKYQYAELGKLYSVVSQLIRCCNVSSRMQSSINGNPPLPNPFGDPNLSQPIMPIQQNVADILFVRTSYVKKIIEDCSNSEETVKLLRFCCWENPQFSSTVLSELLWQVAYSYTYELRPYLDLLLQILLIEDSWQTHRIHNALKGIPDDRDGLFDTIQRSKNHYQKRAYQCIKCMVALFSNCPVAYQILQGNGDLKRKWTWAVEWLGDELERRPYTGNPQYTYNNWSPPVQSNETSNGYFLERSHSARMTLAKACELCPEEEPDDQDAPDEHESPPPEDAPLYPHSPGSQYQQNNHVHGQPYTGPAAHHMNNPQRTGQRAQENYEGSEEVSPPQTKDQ
UniProt O00487, sequence (O00487 whole entry): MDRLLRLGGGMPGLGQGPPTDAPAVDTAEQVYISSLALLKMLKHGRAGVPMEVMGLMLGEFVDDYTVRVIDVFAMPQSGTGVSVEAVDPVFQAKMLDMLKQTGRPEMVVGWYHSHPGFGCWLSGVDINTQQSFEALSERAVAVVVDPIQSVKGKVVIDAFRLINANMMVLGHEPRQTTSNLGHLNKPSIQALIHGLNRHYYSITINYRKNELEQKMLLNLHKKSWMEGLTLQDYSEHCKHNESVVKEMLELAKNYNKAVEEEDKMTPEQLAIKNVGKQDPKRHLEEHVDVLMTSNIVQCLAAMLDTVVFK
UniProt P51784, sequence (P51784 whole entry): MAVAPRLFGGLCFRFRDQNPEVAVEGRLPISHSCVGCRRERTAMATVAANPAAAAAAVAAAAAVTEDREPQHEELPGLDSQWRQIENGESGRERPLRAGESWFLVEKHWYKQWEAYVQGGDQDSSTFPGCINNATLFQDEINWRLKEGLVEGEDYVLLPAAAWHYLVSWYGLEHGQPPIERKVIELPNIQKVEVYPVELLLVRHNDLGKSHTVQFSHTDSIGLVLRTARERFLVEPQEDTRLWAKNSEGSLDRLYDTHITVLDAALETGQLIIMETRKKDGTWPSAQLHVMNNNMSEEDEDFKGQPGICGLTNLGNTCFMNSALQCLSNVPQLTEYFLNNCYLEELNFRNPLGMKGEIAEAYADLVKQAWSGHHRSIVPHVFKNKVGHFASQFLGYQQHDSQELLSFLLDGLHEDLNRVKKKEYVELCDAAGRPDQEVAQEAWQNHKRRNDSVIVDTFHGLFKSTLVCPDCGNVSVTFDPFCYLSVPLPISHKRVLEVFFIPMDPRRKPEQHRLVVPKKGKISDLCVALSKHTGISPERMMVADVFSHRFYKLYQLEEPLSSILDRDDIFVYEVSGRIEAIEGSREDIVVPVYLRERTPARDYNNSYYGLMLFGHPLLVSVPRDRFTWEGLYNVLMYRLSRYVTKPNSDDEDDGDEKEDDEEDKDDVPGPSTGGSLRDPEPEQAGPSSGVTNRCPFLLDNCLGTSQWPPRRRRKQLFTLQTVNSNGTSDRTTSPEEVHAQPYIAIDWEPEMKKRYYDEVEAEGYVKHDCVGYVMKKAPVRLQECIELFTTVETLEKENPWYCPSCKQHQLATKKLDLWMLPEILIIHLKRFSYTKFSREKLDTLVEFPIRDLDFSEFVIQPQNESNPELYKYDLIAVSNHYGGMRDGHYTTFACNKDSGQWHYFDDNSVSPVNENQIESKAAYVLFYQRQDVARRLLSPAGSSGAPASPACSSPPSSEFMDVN

N#Cc1ccc(CNC(=O)CCl)cc1
inactive: USP9X -0.0142 | UniProt O00487 -0.00705 | UniProt O00507 -0.0509 | UniProt P51784 -0.059 | UniProt Q5T2D3 -0.00706 | UniProt Q8TE49 -0.236 | UniProt Q9P2H5 -0.0879 | UniProt Q9UGI0 -0.592 | YOD1 -0.136
